According to PubChem BioAssay (Tox21):
Results filed as inconclusive are left out. Entries that show only a call come without a potency. Activity calls are given as the source filed them. Calls come from the whole dose curve; as a rule, active = well fitted cell-killing curve with a large enough effect in the repeat runs; inconclusive = weak or mixed curves; inactive = no such curve, though single readings can be large or run the other way.

Test: qHTS assay to identify small molecule antagonists of the androgen receptor (AR) signaling pathway - cell viability counter screen (AID 743033; note: nearly all actives have a fitted effect of over 45% in size)
Details: AR-bla HEK293 viability, CellTiter-Glo luminescence, 16 h; series mostly up to 58.5 µM
Source text: National Center for Advancing Translational Sciences [NCATS]
NIH Chemical Genomics Center [NCGC]
U.S. Environmental Protection Agency [EPA]
National Institutes of Environmental Health Sciences [NIEHS]
National Toxicology Program [NTP]
U.S. Food and Drug Administration [FDA]
Androgen receptor (AR), a nuclear hormone receptor, plays a critical role in AR-dependent prostate cancer and other androgen related diseases. Endocrine disrupting chemicals (EDCs) and their interactions with steroid hormone receptors like AR may cause disruption of normal endocrine function as well as interfere with metabolic homeostasis, reproduction, developmental and behavioral functions. To identify the compounds that inhibit AR signaling, GeneBLAzer AR-UAS-bla-GripTite cell line (Invitrogen, Carlsbad, CA, USA) containing a beta-lactamase reporter gene under control of an Upstream Activator Sequence (UAS) stably integrated into HEK293 cells was used to screen the Tox21 10K compound library. The cytotoxicity of the Tox21 compound library against the AR-bla cell line was tested in parallel by measuring the cell viability using CellTiter-Glo assay in the same wells.
Tox21 Assay Protocol Summary:
AR-bla cells were dispensed at 2,000 cells/5 uL of assay medium per well into black wall/clear-bottom 1536-well plates using a Multidrop Combi (ThermoFisher Scientific, Waltham, MA) dispenser. After the assay plates were incubated at a 37C and 5% CO2 for 4 hr, 23 nL of compounds dissolved in DMSO, positive controls or DMSO only was transferred to the assay plate by a Pintool station (Kalypsys, San Diego, CA), followed by addition of 1 uL of agonist (R1881) in culture medium using a Bioraptr Flying Reagent Dispenser (FRD) workstation (Beckman Coulter, Indianapolis, IN, USA). The plates were incubated at a 37C and 5% CO2 for 16 h. After 1 uL of LiveBLAzerTM B/G FRET substrate was added using a Bioraptr FRD, the plates were incubated at room temperature for 2 h and fluorescence intensity was measured by an Envision plate reader (PerkinElmer, Shelton, CT). For cell viability readout that measures cytotoxicity, 4 ul/well of CellTiter-Glo reagent was added into the assay plates using a Bioraptr FRD. After 30 min incubation at room temperature, the luminescence intensity in the plates was measured using a ViewLux (PerkinElmer) plate reader.
Potency is the fitted concentration of half-maximal effect.

Row | Compound | Potency
1 | Oc1cc(O)c(Cl)cc1Cl | inactive
2 | Cc1ccccc1N1C(=O)c2cc(S(N)(=O)=O)c(Cl)cc2NC1C (stereo not given) | inactive
3 | CC(=N\O)/C(C)=N/O | inactive
4 | CC1=C(C=O)C(C)(C)CCC1 | inactive
5 | O=C(CCCN1CCC(O)(c2ccc(Br)cc2)CC1)c1ccc(F)cc1 | inactive
6 | CCC(C(=O)OCCOCCN(CC)CC)c1ccccc1 (stereo not given) | inactive
7 | COc1ccccc1N=Nc1c(S(=O)(=O)O)cc2cc(S(=O)(=O)O)cc(NC(C)=O)c2c1O | inactive
8 | CCCC(=O)O[C@]1(C(=O)COC(=O)CC)CC[C@H]2[C@@H]3CCC4=CC(=O)CC[C@]4(C)[C@H]3[C@@H](O)C[C@@]21C | inactive
9 | CC(C)=CC=O | inactive
10 | CC1(C)C2=CCCC(C)(C)[C@]23CC[C@H]1C3 | inactive
11 | O=[N+]([O-])c1cccc(S(=O)(=O)NCCNS(=O)(=O)c2cccc([N+](=O)[O-])c2)c1 | inactive
12 | CC(C)CCCCCCOC(=O)CCCCC(=O)OCCCCCCC(C)C | inactive
13 | O=C(C(=O)c1ccccc1)c1ccccc1 | inactive
14 | O=C(CCCCCCCCC#CI)Oc1ccccc1 | inactive
15 | CC(CCO)CCc1ccccc1 (stereo not given) | inactive
16 | CCC(C)(O)CCC=C(C)C (stereo not given) | inactive
17 | CCCCC(CC)CNCC(CC)CCCC (stereo not given) | inactive
18 | CCC1(C)CC(=O)NC1=O (stereo not given) | inactive
19 | CCc1cccc(N(C)C(N)=Nc2cccc3ccccc23)c1 | inactive
20 | CCCOCCOCCO | inactive

Row | Compound | Potency
21 | Cc1ccc(S)cc1 | inactive
22 | Cc1occc1C(=O)Nc1ccc(C(=O)N2CCC(F)(F)/C(=C\C(=O)N3CCC(N4CCCCC4)CC3)c3ccccc32)cc1 | inactive
23 | COC(OC)(C(=O)c1ccccc1)c1ccccc1 | inactive
24 | CCCCC(CC)COC(=O)COc1ccc(Cl)cc1C (stereo not given) | inactive
25 | CCOC(=N)CC(=O)OCC | inactive
26 | C(=C\c1ccccc1)/CN1CCN(C(c2ccccc2)c2ccccc2)CC1 | inactive
27 | Cc1oncc1C(=O)Nc1ccc(C(F)(F)F)cc1 | 54.9 µM (active)
28 | CCCCOC(=O)CCS | inactive
29 | N#C/C(=C1/SC[C@@H](c2ccc(Cl)cc2Cl)S1)n1ccnc1 | inactive
30 | CCCC1C(CC)=CC(CC)=CN1c1ccccc1 (stereo not given) | inactive
31 | c1ccc(COCc2ccccc2)cc1 | inactive
32 | Cc1nccn1-c1ccc(Sc2cccc(C3(C(N)=O)CCOCC3)c2)cc1 | 4.9 µM (active)
33 | CCOc1cc(N)c(Cl)cc1C(=O)NCC1CN(Cc2ccc(F)cc2)CCO1 (stereo not given) | inactive
34 | OCC1CC=CCC1 (stereo not given) | inactive
35 | O=C(/C=C/c1ccccc1)OCCCc1ccccc1 | inactive
36 | O=S(=O)(c1ccccc1)c1ccc(Cl)cc1 | inactive
37 | CC(C)C(OC(=O)c1ccccc1)C(C)(C)COC(=O)c1ccccc1 (stereo not given) | inactive
38 | Nc1ccc(Cl)cc1[N+](=O)[O-] | inactive
39 | Cc1nc2ccccc2s1 | inactive
40 | O=c1[nH]c2ccc(S(=O)CCN3CCC(Cc4ccc(F)cc4)CC3)cc2o1 (stereo not given) | inactive
